Values of other authors as cited in PubChem BioAssay AID977611.
Among all 3,900 compounds or so, about 3,900 (100%) were called active. The limit is not given here; nearly all actives have Kd up to about 4200 µM. So high a share suggests a set chosen from earlier hits. The list shows a part of the results. Where a SMILES comes first, the peptide text is derived from it. Non-standard residues stand in square brackets, D forms with d. Residues, ends and D or L forms follow the SMILES beside them. Orn(CH(NH2)2) = NC(N)NCCC[C@H](N)C(=O)O

Assay: PubChem AID 977611
Conditions: PDB protein-ligand complexes, literature Kd

For O=C(CCN1CCCCC1)N1CCc2[nH]c(=O)c3cc(F)ccc3c2C1, which Kd (protein: Putative ADP-ribosyltransferase Certhrax, PDB entry 4fxq) is on record?
The Kd was 1.7 µM (active).

Which Kd (protein: Lysine--tRNA ligase, PDB entry 4pg3) does the source give for C[C@H]1CCC[C@H](C[C@H]2Cc3cc(O)cc(O)c3C(=O)O2)O1 here?
Its Kd is 0.014 µM (active).

For CC[C@H](C)[C@H](NC(=O)[C@@H](NC(=O)[C@H](CC(C)C)NC(=O)[C@H](C)NC(=O)[C@@H]1CCCN1C(=O)[C@H](CC(C)C)NC(=O)[C@@H](NC(=O)[C@@H]1CCCN1C(=O)[C@H](CCCCN)NC(=O)[C@H](CCCNC(N)N)NC(=O)[C@H](C)N)C(C)C)[C@@H](C)O)C(=O)N[C@@H](C)C(=O)O (H-A[Orn(CH(NH2)2)]KPVLPALTIA-OH), which Kd (protein: Mitogen-activated protein kinase 1 (R77A, E314A, I255G, C162S mutation), PDB entry 4h3q) is on record?
The Kd was 8 µM (active).

With CC[C@H](C)[C@H](NC(=O)[C@H](CO)NC(=O)[C@@H]1CCCN1C(=O)[C@H](C)N)C(=O)N[C@@H](CC(=O)O)C(=O)N[C@@H](CCCNC(N)N)C(=O)N[C@@H](CO)C(=O)N[C@H](C(=O)N[C@@H](CCCCN)C(=O)N1CCC[C@H]1C(=O)N1CCC[C@H]1C(=O)N[C@@H](CC(C)C)C(=O)O)[C@@H](C)O (H-APSID[Orn(CH(NH2)2)]STKPPL-OH) as the molecule, how does the Kd (protein: Grb2-related adaptor protein 2(C-terminal SH3 domain (SH3C) of Mona/Gads, PDB entry 1oeb) read?
The Kd was 0.118 µM (active).

For CC[C@H](C)[C@H](NC(=O)[C@H](CC(C)C)NC(=O)[C@@H]1CCCN1C(=O)[C@@H]1CCCN1C(=O)[C@@H]1CCCN1C(=O)[C@H](CC(N)=O)NC(=O)[C@H](CO)NC(=O)[C@@H](NC(=O)[C@@H](N)[C@@H](C)O)[C@@H](C)CC)C(=O)N[C@@H](CO)C(=O)N[C@@H](CO)C(=O)N[C@@H](C)C(=O)N[C@@H](CCCCN)C(=O)O (H-TISNPPPLISSAK-OH), which Kd (protein: The MYND domain (NHR4) of ETO, PDB entry 2odd) is on record?
The Kd was 109 µM (active).

Which Kd (protein: Vacuolar protein sorting-associating protein 4A, PDB entry 2k3w) does the source give for CC[C@H](C)[C@H](N)C(=O)N[C@@H](CCC(=O)O)C(=O)N[C@@H](CC(C)C)C(=O)N1CCC[C@H]1C(=O)N[C@@H](CCC(=O)O)C(=O)N[C@H](C(=O)N1CCC[C@H]1C(=O)N[C@@H](CO)C(=O)N[C@@H](CCC(=O)O)C(=O)N1CCC[C@H]1C(=O)N[C@@H](CC(C)C)C(=O)N1CCC[C@H]1C(=O)O)C(C)C (H-IELPEVPSEPLP-OH) here?
The Kd was 5.8 µM (active).

For CC[C@H](C)[C@H](NC(=O)[C@@H](NC(=O)[C@@H](N)CS)[C@@H](C)CC)C(=O)N[C@@H](CO)C(=O)N[C@@H](C)C(=O)N[C@@H](CCSC)C(=O)N1CCC[C@H]1C(=O)N[C@H](C(=O)N[C@@H](CCCCN)C(=O)N[C@@H](CO)C(=O)N[C@@H](CO)C(=O)N[C@@H](CCCNC(N)N)C(=O)N[C@@H](CCCCN)C(=O)N[C@@H](C)C(=O)N[C@@H](CCCCN)C(=O)N[C@@H](CCCCN)C(=O)N1CCC[C@H]1C(=O)N[C@@H](C)C(=O)N[C@@H](CCC(N)=O)C(=O)O)[C@@H](C)O (H-CIISAMPTKSS[Orn(CH(NH2)2)]KAKKPAQ-OH), which Kd (protein: DDEF1 SH3 domain, PDB entry 2rqu) is on record?
Its Kd is 23.6 µM (active).

For H-KPAAVVAPI-OH, which Kd (protein: Ubiquitin ligase SIAH1, PDB entry 2a25) is on record?
The Kd was 24 µM (active).

Which Kd (protein: Chaperone protein DnaK, PDB entry 4ezz) does the source give for H-ELPLVKI-OH here?
The Kd was 6.4 µM (active).

With CC[C@H](C)[C@H](NC(=O)[C@H](Cc1ccccc1)NC(=O)[C@H](CCCCN)NC(=O)CN)C(=O)N1CCC[C@H]1C(=O)N[C@@H](CO)C(=O)N[C@@H](CCCNC(N)N)C(=O)N1CCC[C@H]1C(=O)N[C@@H](C)C(=O)N1CCC[C@H]1C(=O)N[C@@H](CCCCN)C(=O)N1CCC[C@H]1C(=O)N1CCC[C@H]1C(=O)N[C@@H](CO)C(=O)N[C@@H](CO)C(=O)N[C@@H](C)C(=O)O (H-GKFIPS[Orn(CH(NH2)2)]PAPKPPSSA-OH) as the molecule, how does the Kd (protein: NAP1-binding protein 2, PDB entry 2lcs) read?
Its Kd is 0.2 µM (active).
